Source: PubChem (National Center for Advancing Translational Sciences (NCATS))
Tb PYK inh = inhibitors of Trypanosoma brucei pyruvate kinase | Q57TT1 | TbPYK enzyme, Kinase-Glo Plus ATP luminescence, 45 min | Potency, µM (highest dose often 76.8 µM), without a hit: at the top dose activity, negative = inhibition, most hits filed as inhibitors | actives 0.12% (n = 410,000); also: potency is read from the fitted curve at half-maximal effect; % is scaled to controls: 0 for no effect and ±100 for the full control effect; nearly all actives have a fitted effect of over 50% in size
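T. brucei PYK with substrate was exposed to pin-transferred compounds across a concentration series, then started with 130 uM ADP (final). After 45 min at room temperature, Kinase-Glo Plus luminescence was read, normalized and curve-fitted.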
Shiga inhibitor = Shiga toxin inhibition; Vero cells, Shiga toxin protein synthesis inhibition reporter; inhibition, % at 38.7 µM; actives 9.2% (n = 290,000); in the data active = inhibition mostly above about 28%, no sharp cut-off; inactive = mostly below about 43%; also: 0% is about no effect
Giardia FBPA inh = Giardia lamblia aldolase inhibition; actives 0.71% (n = 290,000); Potency, µM (highest dose often 59.6 µM), for inactives: at the top dose activity, negative = inhibition, actives largely listed as inhibitors; AID 2451; purified Giardia FBPA; also: potency is read from the fitted curve at half-maximal effect; % is scaled to controls: 0 for no effect and ±100 for the full control effect; nearly all actives have a fitted effect of over 55% in size
Target sequence (A8B2U2 whole entry, looked up): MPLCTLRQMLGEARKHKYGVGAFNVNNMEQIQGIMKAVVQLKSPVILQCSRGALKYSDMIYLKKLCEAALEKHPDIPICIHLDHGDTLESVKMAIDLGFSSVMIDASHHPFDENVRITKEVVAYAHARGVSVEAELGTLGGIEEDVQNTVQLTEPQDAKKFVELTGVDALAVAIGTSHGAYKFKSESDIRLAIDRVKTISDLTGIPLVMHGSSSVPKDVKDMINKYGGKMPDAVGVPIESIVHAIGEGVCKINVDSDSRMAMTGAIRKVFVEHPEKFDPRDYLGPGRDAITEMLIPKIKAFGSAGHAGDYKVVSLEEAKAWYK
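Giardia FBPA (40 nM reagent) was preincubated 10 min at RT with compound (up to 57.5 uM final), then substrate plus GAPDH/TPI/NAD/arsenate coupling system with diaphorase/resazurin was added; resorufin fluorescence (525/598 nm) was read after 20 min.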
RE007 growth inh = less growth of the S. pombe RE007 Vpr strain; S. pombe RE007 Vpr strain, BacTiter-Glo ATP luminescence, 24 h; Potency, µM (doses to about 92.2 µM), for the others: at the highest dose activity change, negative = less growth, usual class: inhibitors; actives 0.21% (n = 360,000); AID 651644; active = well fitted falling curve with a large enough effect; inconclusive = small, poorly fitted or top-dose-only effect; inactive = no such curve, though single readings can be large or run the other way; also: potency is read from the fitted curve at half-maximal effect; % is scaled to controls: 0 for no effect and ±100 for the full control effect; nearly all actives have a fitted effect of over 50% in size
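Fission yeast RE007 carrying one integrated HIV-1 vpr copy, seeded at OD 0.01 in PMG+AL medium with 23 nL pinned compound. Grown 24 h at 30 degrees; viability read by BacTiter-Glo luminescence after 5 min.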
LmPK inhibitor = inhibitors of Leishmania mexicana pyruvate kinase | actives 0.37% (n = 290,000) | AID 1721 | purified LmPK, Kinase-Glo ATP luminescence, 1 h | Potency, µM (highest dose often 57.5 µM), inactives show top-dose activity change, negative = inhibition, actives largely listed as inhibitors; also: potency is read from the fitted curve at half-maximal effect; % is scaled to controls: 0 for no effect and ±100 for the full control effect
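ATP generated from ADP (0.1 mM) and PEP (0.5 mM) by 0.1 nM LmPK over 1 h at room temperature (pH 7.2 imidazole buffer) was detected by coupled luciferase luminescence. Values were normalized to uninhibited and no-enzyme wells.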
CHX counter = counter-screen hit for Shiga toxin inhibitors, cycloheximide | cell reporter, cycloheximide protein synthesis inhibition counterscreen | max response, % | actives 12% (n = 300,000) | AID 2314; in the data active = max response mostly above about 13%, no sharp cut-off; inactive = mostly below about 14%; also: read at 38.3 µM for the half of the compounds with a filed dose; 0% is about no effect
* hit, by the source's call; i = inactive; ? = inconclusive; / = no result shown; [ ] = dose if it differs, or a comment. The entries come from a sample that favours hits as a whole. Unless noted, calls follow the shape of the dose curve; as a rule, active = well fitted curve in the direction sought with a large enough effect; inconclusive = small, poorly fitted or top-dose-only effect, or another doubt; inactive = no such curve, though single readings can be large; an effect the other way counts as inactive or inconclusive.

SMILES | Tb PYK inh | Shiga inhibitor | Giardia FBPA inh | RE007 growth inh | LmPK inhibitor | CHX counter
Cc1cc(C(=O)NC2CCCCC2)c(C)n1-c1ccc(F)cc1 | 3% | 77* | -14% | 32% | -4% | 46*
COc1ccc(OC)c(C(=O)COC(=O)c2cccnc2Cl)c1 | 1% | 18 | -6% | -3% | 8% | 10
COc1ccc(CN=C(Nc2ccccc2)SC2CC(=O)NC2=O)cc1 (configuration not stated) | 2% | 143* | -11% | -2% | 0% | 44*
O=C(Cn1nnc(-c2ccc(N3CCOCC3)cc2)n1)N1CCOCC1 | -3% | 34* | 2% | -5% | -5% | 34*
CCOC(=O)c1c(C)[nH]c(C)c1S(=O)(=O)N1CCC(C(=O)NCc2ccccc2)CC1 | -2% | / | / | / | / | /
O/C(=C\c1nc2ccccc2nc1/C=C(\O)c1ccccc1)c1ccccc1 | -12% | 102* | 3.2µM* | -4% | ? | 31*
Cc1ccsc1C(=O)NNC(=O)Nc1ccc(Cl)c(Cl)c1 | 0% | 35 | 0% | 1% | 3% | 14
COc1ccc(-n2ncc3c(Nc4cccc(C)c4)ncnc32)cc1 | 2% | 109* | ? | 15% | 10% | 15*
CN(C(=O)COC(=O)c1ccc(C(C)(C)C)cc1)C1CCS(=O)(=O)C1 (configuration not stated) | -3% | / | / | -5% | / | /
Cc1[nH]n(-c2ccccc2)c(=O)c1C(C[N+](=O)[O-])c1ccccc1Cl (configuration not stated) | -9% | 15 | -23% | 32µM* | -1% | 1
CCN(c1ccc(NC(=O)COC(=O)c2cc3ccccc3oc2=O)cc1)C(C)C | -7% | -1 | -12% | -3% | 1% | 1
Cc1ccc(-n2ncc(C(=O)NCc3ccco3)c2C2CCN(C(=O)OC(C)(C)C)CC2)c(C)c1 | 2% | / | / | / | / | /
Nc1c(Cl)ncnc1N/N=C/c1ccc2ccccc2n1 | -8% | 121* | -2% | ? | -10% | 69*
CNc1ncc(C(=O)c2ccc(-c3ccccc3)cc2)s1 | -3% | 64* | -1% | -9% | -1% | 45*
CC(=O)c1ccc(Nc2nc3c(S(=O)(=O)c4ccccc4)nnn3c3ccc(Cl)cc23)cc1 | -3% | / | / | / | / | /
O=C(N/N=C/c1cc(Br)cs1)c1c[nH]c2ccccc12 | 5% | 62* | -4% | -20% | -6% | 44*
Cc1ccc(-c2noc(-c3nnn(-c4ccc(Br)cc4F)c3C)n2)cc1 | 5% | / | / | / | / | /
Cc1oc(-c2cccc(Cl)c2)nc1CSc1nc2ncccc2[nH]1 | -5% | / | / | / | / | /
COc1cc(OC)c(NS(=O)(=O)c2cc3c(cc2C)N(C(C)=O)CCO3)cc1Cl | -3% | / | / | / | / | /
COc1ccccc1CN1CCCC2(CCNCC2)C1 | -4% | / | 5% | / | / | /
CCCC(CCC)C(=O)Nc1cccc(-c2nc3cccnc3s2)c1 | -9% | / | / | / | / | /
CCc1ccc(S(=O)(=O)NC(=S)Nc2ccccc2)cc1 | -5% | -7 | -6% | 4% | 3% | 7
CC(=O)c1ccc(N2CCN(c3ncnc4c3c(-c3ccccc3)cn4-c3ccc(Cl)cc3)CC2)cc1 | -2% | / | / | / | / | /
COc1cccc(C(=O)N/N=C(\C)CC(=O)Nc2ccc(N(C)C)cc2)c1 | -34% | 57 | -6% | -8% | 0% | 41*
COc1ccc(-n2c(CCC(=O)O)ccc2-c2ccccc2)c(OC)c1 | -1% | / | / | / | / | /
SMILES | Tb PYK inh | Shiga inhibitor | Giardia FBPA inh | RE007 growth inh | LmPK inhibitor | CHX counter
O=S(=O)(CCc1nc2ccccc2s1)c1ccc(Cl)cc1 | 1% | -11 | -2% | -9% | 4% | -2
CCCC(=O)NC(=S)Nc1ccc(C(C)=O)cc1 | 0% | 57* | 0% | -18% | 0% | 55*
COC(=O)C1=C(C(=O)OC)[C@@H]2N(C)c3ccccc3[C@@]23C[C@@H](C(=O)OC)N(S(=O)(=O)c2ccc(C(F)(F)F)cc2)C3=N1 | / | / | -6%[12.9 µM] | / | 5%[11.5 µM] | /
COc1cc(OC)c(/C=N/N2CCN(c3ccccc3OC)CC2)c(OC)c1 | 1% | 65* | 0% | -8% | -5% | 24*
CCc1ccc(NC(=O)Cn2c(=O)n(-c3ccc(Cl)c(Cl)c3)c(=O)c3c(C)c(C)sc32)cc1 | -1% | / | / | / | / | /
Cc1ccc(C(C)C)c(OCc2nc(-c3nonc3N)no2)c1 | -1% | 101* | -6% | 3% | 12% | 28*
Clc1ccc(Cc2noc(-c3cccs3)n2)cc1 | -3% | 93* | 1% | -12% | -7% | 53*
Cc1ccc2cc(-c3noc(C4CCCO4)n3)c(=O)[nH]c2c1 (configuration not stated) | -2% | 56 | 0% | 0% | 1% | 17*
Cc1ccc(F)cc1NC(=O)CCc1c(C)nn(-c2ccc(N3CCCCC3)nn2)c1C | -1% | 24 | / | 0% | 4% | 31*
CC(=O)NNc1nc(-c2ccc(C)cc2)cs1 | 2% | 71* | -6% | 155% | -8% | 23*
Fc1ccc(Nc2cccc3nccnc23)cc1 | -3% | 47* | -11% | -7% | 0% | 22*
CCn1cc(C2Nc3ccccc3C(=O)N2O)c(C)n1 (configuration not stated) | -10% | 44* | -2% | -12% | -6% | 12*
COc1ccc(O)c(C(=O)CC(=O)c2ccccc2)c1 | / | 88 | -29% | / | -3% | 43*
O=C(C1CCCN(S(=O)(=O)c2ccc(Br)s2)C1)N1CCN(c2ccc(F)cc2)CC1 (configuration not stated) | 0% | / | / | / | / | /
Cc1noc(C)c1COc1ccccc1C(=O)NCCOc1ccccc1F | 9% | / | / | -10% | / | /
COc1cccc(-c2nc(SCC(=O)Nc3nc(-c4ccccc4)c(C)s3)[nH]c(=O)c2C#N)c1 | 2% | 7 | 11% | 16% | 6% | -3
CSc1ncc(CN2CCCC(C(=O)c3ccc(C(C)(C)C)cc3)C2)cn1 (configuration not stated) | 0% | 37 | 1% | -23% | 1% | 22*
COc1cc(OC)c2c(c1)OC(=O)CC2c1ccccc1OC (configuration not stated) | / | i | 3%[89.2 µM] | / | / | -2
CCOc1ccccc1NC(=S)Nc1ncccc1C | -10% | -3 | -5% | -26% | 2% | 9
Nc1ccccc1NC(=O)c1ccc(CNC(=O)OCc2cccnc2)cc1 | / | 7 | 3% | / | / | -2
COc1ccc(-n2nc(C(=O)NCC(=O)N3CCCCC3)c3ccccc3c2=O)c(OC)c1 | 0% | 33 | 8% | 4% | 4% | 18*
O=C(COC(=O)c1ccccc1[N+](=O)[O-])NCCCc1ccccc1 | 2% | 70* | 6% | -8% | -7% | 38*
CC1CCC(NC(=O)c2ccc3c(c2)OCO3)CC1 (configuration not stated) | 0% | 53* | / | -8% | -13% | 43*
COC(=O)C/C=C\[C@@H](C)[C@@H](/C=N\O[C@@H](C)c1cn([C@H]2COC[C@H]2O)nn1)NS(=O)(=O)c1ccc(C)cc1 | / | / | 2%[12.9 µM] | / | / | /
Cc1ccc(Cn2c(C(C)NC(=O)c3ccccc3)nc3ccccc32)cc1 (configuration not stated) | 0% | / | / | / | / | /
O=C1CSC(=Nc2ccccc2Cl)N1 | 15% | 23 | -2% | -12% | 4% | 16*
Nc1cccnc1Sc1ccc(Cl)cc1 | / | 7 | -10% | -27%[3.69 µM] | 0% | 1
O=C(Nc1ccc(Br)cc1)c1cc2ccccn2n1 | 5% | 64* | -13% | -7% | -6% | 44*
